The list is not random: actives were taken first. Their share in the collection is about 28%.
CD11b adhes inh – CD11b/CD18-fibrinogen binding inhibition | K562 CD11b/CD18 adhesion to fibrinogen, ATPlite luminescence; Mn2+ added to activate the integrin | hit rate 0.54% among 93,000 | P05107+P11215 | AID 1497 | inhibition, % at 10 µM;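 active = primary inhibition of 50% or more at 10 µM, then 40% or more on retest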
Target sequence (P05107 whole entry, looked up, other chains not shown): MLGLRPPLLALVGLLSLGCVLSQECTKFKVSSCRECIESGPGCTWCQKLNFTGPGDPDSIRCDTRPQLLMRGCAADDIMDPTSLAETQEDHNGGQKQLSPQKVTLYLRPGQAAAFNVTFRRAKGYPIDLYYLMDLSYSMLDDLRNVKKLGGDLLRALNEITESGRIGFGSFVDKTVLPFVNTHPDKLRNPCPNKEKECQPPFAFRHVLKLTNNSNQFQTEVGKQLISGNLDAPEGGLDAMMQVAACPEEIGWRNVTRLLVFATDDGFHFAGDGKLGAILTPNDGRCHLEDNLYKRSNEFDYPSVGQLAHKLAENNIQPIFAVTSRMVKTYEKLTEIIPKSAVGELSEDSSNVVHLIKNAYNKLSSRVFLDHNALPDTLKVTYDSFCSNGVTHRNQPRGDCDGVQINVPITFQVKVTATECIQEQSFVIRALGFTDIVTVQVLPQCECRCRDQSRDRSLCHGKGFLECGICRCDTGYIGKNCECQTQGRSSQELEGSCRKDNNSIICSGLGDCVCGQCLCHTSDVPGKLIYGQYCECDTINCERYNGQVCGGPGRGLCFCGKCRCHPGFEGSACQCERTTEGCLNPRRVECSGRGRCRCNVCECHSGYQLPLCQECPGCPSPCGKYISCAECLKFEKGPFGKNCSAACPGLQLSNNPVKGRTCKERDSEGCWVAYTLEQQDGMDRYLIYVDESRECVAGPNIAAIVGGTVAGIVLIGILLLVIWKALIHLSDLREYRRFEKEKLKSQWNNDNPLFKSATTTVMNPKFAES
CYP2C19 act – activators of human cytochrome P450 2C19 | P33261 | 96,000 tested, under 10 active | AID 1025 | activation factor at 5 µM | recombinant CYP2C19, luciferin-H EGE luminescence; active compounds read high; 0 = fully inhibited enzyme, 1 = untreated enzyme;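 active = activation factor of at least 2 at 5 µM in the primary screen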;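 also: 0 = wells with 2.5 mM tranylcypromine and 1 = vehicle-only wells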
CYP2C19 inhib – inhibitors of human CYP2C19. P33261. CYP2C19 Supersomes, luciferin-H EGE luminescence, 30 min. inhibition, % at 5 µM. hit rate 21% among 96,000;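 active = CYP2C19 inhibition above a set limit at 5 µM in the primary screen, cut at about 50% in these data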;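 also: plate controls were negative control wells for no effect and 2.5 mM tranylcypromine positive control for full effect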
CYP2C9 inh – human CYP2C9 inhibition | P11712 | CYP2C9 Supersomes, luciferin-H conversion, luminescence | hit rate 20% among 96,000 | AID 777 | inhibition, % at 5 µM;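 active = blocking of liver enzyme CYP2C9 beyond about 50% at 5 µM, limit read from the data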
CYP2C9 act – increases human cytochrome P450 2C9 activity. P11712. recombinant CYP2C9, luciferin-H conversion, luminescence; active compounds read high; factor 1 = untreated enzyme, 0 = blocked. activation factor at 5 µM. hit rate 1.4% among 96,000. AID 1024;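 active = activation factor of 2 or more for CYP2C9 at a 5 µM dose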;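 also: 0 = sulfaphenazole-blocked wells and 1 = vehicle-only wells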
CD11b adhes enh – increases human CD11b/CD18 adhesion to fibrinogen; P05107+P11215; K562 CD11b/CD18 adhesion to fibrinogen, ATPlite luminescence; activation, % at 10 µM; hit rate 0.07% among 93,000;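 active = 10 µM primary screen giving 50% or more activity, confirmed by 40% or more on retest at that dose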
Active calls of the source: *; / = no result given.

SMILES	CD11b adhes inh	CYP2C19 act	CYP2C19 inhib	CYP2C9 inh	CYP2C9 act	CD11b adhes enh
CCn1c(Cc2c(C)[nH]c3ccccc23)n[nH]c1=S	0	0.1	91*	7	0.9	-4
C=CCNC(=O)/C(C#N)=C\c1cc(Cl)c(O)c(OCC)c1	-9	/	/	/	/	-3
O=C(Nc1ccc2c(c1)OCO2)C1COc2ccccc2O1 (configuration not stated)	-4	0.3	70*	7	0.9	-2
Cc1c(NC(=O)COC(=O)c2cc3c4ccccc4n(C)c3s2)c(=O)n(-c2ccccc2)n1C	27	0.6	42	-4	1	-7
COc1ccc(NC(=O)CSc2nnc(-c3cccs3)n2C)cc1OC	-4	1.1	-9	-5	1.1	-3
COC(=O)c1c(NC(=O)c2ccco2)sc(C(=O)N2CCCC2)c1C	0	0.7	26	61*	0.4	-4
CCN1C(=O)CC(C(=O)Nc2ccc(F)cc2)SC1=Nc1cccc(OC)c1 (configuration not stated)	1	0.4	62*	84*	0.2	-1
CCOC(=O)c1cc2c(ccn2C)n1CC(=O)N1CCN(c2ccccc2OC)CC1	-4	0.3	69*	38	0.6	-4
CCOC(=O)NNC1CC(=O)N(c2ccc(OC)cc2)C1=O (configuration not stated)	11	1	-3	6	0.9	3
COc1cc(CNCCSc2nnnn2C)cc(Br)c1OCc1ccccc1F	2	0.3	68*	9	0.9	2
CCCOc1cccc(C2/C(=C(/O)c3ccncc3)C(=O)C(=O)N2CCCN(C)C)c1 (configuration not stated)	-1	0.9	7	-6	1.1	2
CC1CCc2c(nc3ncnn3c2N2CCN(c3ccccc3)CC2)C1 (configuration not stated)	-7	0.6	40	90*	0.1	-1
COCC(=O)Nc1nc(-c2ccccc2)c(C)s1	-6	0.5	52*	18	0.8	0
CN(C)c1ccc(NC(=O)Nc2cccc(Cl)c2)cc1	/	0.7	33	16	0.8	/
COC(=O)c1ccc(/C=N/NC(=O)c2cccc(F)c2)cc1	19	0.9	14	7	0.9	-1
Cc1cccc(-c2noc(Cc3ccc(Cl)cc3)n2)c1	23	0.2	80*	56*	0.4	1
CCCCCN=Cc1c(C)[nH]n(-c2nc3ccccc3s2)c1=O	14	0.5	53*	73*	0.3	4
O=S(Cc1ccc(Cl)cc1)CC(O)COCc1ccc(Cl)cc1 (configuration not stated)	12	0.9	7	9	0.9	-2
CCOC(=O)c1sc(NC(=O)CSc2nnc(C)s2)c(C(=O)OCC)c1C	6	0.4	62*	88*	0.1	2
COc1ccc(/C=N/Nc2nc(N3CCCC3)nc(N3CCCC3)n2)cc1O	/	1.2	-17	-20	1.2	/
CCCCCn1c(=O)[nH]c2cc(C(=O)NCCCN3CCC(C)CC3)ccc2c1=O	-15	0.6	38	16	0.8	-2
Cc1cc(C(=O)CSc2nc3ccc(Cl)cc3[nH]2)c(C)n1C	13	0.1	94*	93*	0.1	8
Cc1c(/C=N/NC(=O)c2cc(=O)[nH]c(=O)[nH]2)c2ccccn2c1C(=O)c1ccccc1	-3	0.9	9	50*	0.5	-2
Cc1ccc(C)c(N2CCN(C(=O)c3ccc(NS(=O)(=O)c4c(C)noc4C)cc3)CC2)c1	10	0.9	7	97*	0	1
C=CCNC(=O)c1onc(CSc2ccc(F)cc2)c1C(=O)O	/	0.9	13	22	0.8	/
SMILES	CD11b adhes inh	CYP2C19 act	CYP2C19 inhib	CYP2C9 inh	CYP2C9 act	CD11b adhes enh
O=C(Nc1ccccc1)NC1(C(=O)NCc2cccs2)CCCCC1	-8	0.9	13	63*	0.4	-2
O=C(Nc1ccccc1)N1CCC(c2ccccc2)C1 (configuration not stated)	3	0.3	73*	12	0.9	-1
Cc1ccc(C(C(=O)NC2CCCC2)N2CCCCC2)cc1 (configuration not stated)	-9	1.1	-14	1	1	2
CCCOc1ccc(S(=O)(=O)NNC(=O)c2cc3ccccc3o2)cc1	19	/	/	/	/	0
CC(=O)CSc1nc2ccc(Nc3nc(N4CCOCC4)nc(N4CCOCC4)n3)cc2s1	-9	0.3	75*	55*	0.5	5
O=C(CSc1nc2c(c(=O)[nH]1)CCCC2)Nc1ccc(Cl)cc1F	5	1.1	-14	5	1	-1
CCOC(=O)C1Cn2c(nc3c(c2=O)C(C)(C)Cc2ccccc2-3)S1 (configuration not stated)	10	0	97*	88*	0.1	0
CCC(c1nnnn1C(C)(C)C)N1CCN(C2CCCC2)CC1 (configuration not stated)	-6	0.9	8	22	0.8	-1
COC(=O)c1sccc1NC(=O)CSc1ccc(Cl)cc1	/	0.9	6	17	0.8	/
Cn1cc(Br)c(C(=O)NNC(=O)c2cccc(Br)c2)n1	/	1.1	-10	-87	1.9	/
Cn1c(CSCc2ccc(Cl)cc2)nnc1SCC(=O)Nc1nc2ccccc2s1	-30	0.9	6	13	0.9	6
CC[n+]1c(/C=C2\C=C(C)CC(C)C2)sc2ccccc21 (configuration not stated)	59*	0.9	13	21	0.8	-6
Cc1sc2ncnc(OCC(=O)c3ccc(S(=O)(=O)N4CCCC4)cc3)c2c1C	8	0.3	73*	69*	0.3	-3
CCOC(=O)c1c(N2C(=O)Nc3cc(Cl)c(Cl)cc3N2O)sc2c1CCCCC2	/	0.8	17	70*	0.3	/

From PubChem
